Test [1] in a line: NCI Yeast Anticancer Drug Screen. Data for the rad50 strain (AID 155).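 Also: 0% = growth of vehicle-only cultures of the same strain.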 As to conditions: S. cerevisiae rad50 strain growth inhibition; at 50.0 µM; active compounds read high. Put shortly:
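Vehicle-treated cultures provide the reference for the growth inhibition reported for compound-exposed, repair-deficient yeast.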

Test [2] can be described thus: NCI Yeast Anticancer Drug Screen. Data for the mec2-1 strain (AID 157). As to conditions: S. cerevisiae mec2-1 strain, at 50.0 µM, active compounds read high. In short, it runs like this: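 Compounds were applied to mec2-1 yeast cells. Their growth was then compared with that of vehicle-treated cultures to give growth inhibition.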
A short description of test [3]: NCI Yeast Anticancer Drug Screen. Data for the sgs1 mgt1 strain (AID 161).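 Also: 0% = growth of cultures given vehicle only.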 As to conditions: S. cerevisiae sgs1 mgt1 strain, at 50.0 µM, active compounds read high. In short, it runs like this: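 Compounds are added to genetically altered yeast, and growth is compared with cultures given vehicle alone to give percent inhibition.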
The nature of test [4]: NCI Yeast Anticancer Drug Screen. Data for the cln2 rad14 strain (AID 165).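 Also: 0% = growth equal to vehicle treated cultures.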 Conditions: S. cerevisiae cln2 rad14 strain, at 50.0 µM, active compounds read high. Put shortly:
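Strain: cln2 rad14 yeast, altered in cell cycle control and DNA damage repair. Read-out: growth inhibition vs vehicle.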

Test [5] in a line: NCI Yeast Anticancer Drug Screen. Data for the bub3 strain (AID 167). As to conditions: S. cerevisiae bub3 mutant strain, at 50.0 µM, active compounds read high. Put shortly: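 Mutant yeast screening strain plus compound; vehicle-treated cultures serve as the 0% inhibition reference.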
The nature of test [6]: NCI Yeast Anticancer Drug Screen. Data for the mlh1 rad18 strain (AID 175). As to conditions: S. cerevisiae mlh1 rad18 strain growth inhibition; at 50.0 µM; active compounds read high. Put shortly: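 A repair-deficient yeast strain is exposed to test compound, and growth is scored relative to vehicle-treated controls.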

About 79,000 compounds went through this panel and 15% of them were active in at least one assay; those are over-represented in the sample as a whole. A number with no mark means an inactive call. Active and inactive are the calls of the source. Rule as the data show it: active = growth inhibition above about 70%; inactive = the rest.

In the case of `COc1ccc(CC(N)c2ccc(OC)cc2)cc1` (stereo not drawn), the growth inhibition is -50% in test [1]; 0.8% in test [2]; -40% in test [3]; -24.8% in test [4]; -11.3% in test [5]; -2.4% in test [6].

`O=C(CC(O)C(Cl)(Cl)Cl)CC(O)C(Cl)(Cl)Cl` (stereo not drawn): the growth inhibition in test [1] is 15%; in test [2], -0.7%; in test [3], 10.2%; in test [4], 18%; in test [5], 20.4%; in test [6], 13.4%.

For the compound `NC(=O)OC(CCl)CCl`, the growth inhibition in test [1] was 35.2%; in test [2] it was -10.1%; in test [3] it was -9%; in test [4], -13.3%; in test [5], -10%; in test [6], -4.3%.

As to `COP(=O)(OC)C(O)C(Br)(Br)Br` (stereo not drawn), the growth inhibition is 28.6% in test [1]; 23.1% in test [2]; 45.2% in test [3]; 34.8% in test [4]; 11.7% in test [5]; 23.8% in test [6].

In the case of `CCNP(=O)(OCC)OCC`, the growth inhibition in test [1] was 9.9%; in test [2], -15.6%; in test [3], 12.2%; in test [4], 24.4%; in test [5], 7.6%; in test [6], 17.9%.

On to `Oc1ccc(Cl)c(Cl)c1`, for which the growth inhibition in test [1] is -3.45%; in test [2], -32.5%; in test [3] it was -72.8%; in test [4], -3.1%; in test [5] it was -51.5%; in test [6] it was -13.8%.

With `CN(C)c1ccccc1`, the growth inhibition in test [1] was 0.35%; in test [2], 42.1%; in test [3], 5.35%; in test [4], -7.4%; in test [5], 3.1%; in test [6], 2.65%.

On to `C1CCC(N2CSC3CCCCC32)CC1` (stereo not drawn), for which the growth inhibition in test [1] was -0.65%; in test [2] it was -12.2%; in test [3] it was 4.35%; in test [4], -18.2%; in test [5], 16.2%; in test [6], 5.6%.

Turning to `O=C1C(=C([O-])c2ccccc2)C(=O)c2ccccc21.O=C1C(=C([O-])c2ccccc2)C(=O)c2ccccc21.[Fe+2]`, the growth inhibition in test [1] was 19.4%; in test [2], 28.9%; in test [3], 14.6%; in test [4], 22.2%; in test [5] it was 28.1%; in test [6], 15.8%.

`COc1cc2c(cc1O)CNCC2c1ccc(O)c(C)c1` (stereo not drawn): the growth inhibition in test [1] is -10.8%; in test [2] it was -14.6%; in test [3], 9.55%; in test [4] it was -13.8%; in test [5], -11.4%; in test [6], -4.7%.

With `CC(=O)[CH-]C(C)=O.O=[N+]([O-])O.[NH-]C1CCCCC1[NH-].[Pt+4]` (stereo not drawn), the growth inhibition in test [1] was 97.2% (active); in test [2], 98.5% (active); in test [3], 94.3% (active); in test [4], 98% (active); in test [5] it was 98.8% (active); in test [6] it was 94.8% (active).

With `O=C1c2ccccc2OP(=O)(OCC(F)(F)F)OC1(C(F)(F)F)C(F)(F)F` (stereo not drawn), the growth inhibition in test [1] was -21.4%; in test [2], -54.7%; in test [3] it was -15.2%; in test [4], -65.5%; in test [5] it was -41.5%; in test [6], -22.8%.

With `CN1C(=O)N(C)C(O)C(Cl)(Cl)C1=O` (stereo not drawn), the growth inhibition in test [1] is -4.75%; in test [2], 10.1%; in test [3], 13.6%; in test [4], 30.6%; in test [5], 26.1%; in test [6], 11.6%.

As for `COc1ccc(S(=O)(=O)F)cc1NC(=O)CCc1ccc(N2C(N)=NC(N)=NC2(C)C)cc1Cl`, the growth inhibition in test [1] is 79.8% (active); in test [2] it was 78.5% (active); in test [3], 86.8% (active); in test [4], 16.2%; in test [5] it was 4.7%; in test [6] it was 65.2%.

As for `CC(C)(O)[C@H]1[C@@H]2OC(=O)[C@H]1[C@]1(O)C[C@H]3OC34C(=O)O[C@H]2[C@@]41C` (stereo partly drawn) (tested in a mixture with another compound), the growth inhibition in test [1] is 1.05%; in test [2], -12.8%; in test [3], 19.6%; in test [4], -9.25%; in test [5], -12.4%; in test [6], -65.3%.

With `CC(C)OP(=O)(OC(C)C)C(=O)Nc1ccc(Cl)cc1`, the growth inhibition in test [1] was -24.9%; in test [2], 16.1%; in test [3], 5.85%; in test [4] it was -29.9%; in test [5], 16.5%; in test [6] it was -8%.

`COC(=O)C(CCC(=O)O)NC(=O)OCc1ccccc1` (stereo not drawn): the growth inhibition in test [1] was 40.5%; in test [2], -1.35%; in test [3] it was 17.6%; in test [4], -7.7%; in test [5], 4.55%; in test [6] it was 19.5%.

For the compound `Nc1cc(Cl)ccc1Cl`, the growth inhibition in test [1] is 1.1%; in test [2] it was -11.3%; in test [3], -19.2%; in test [4], -24.9%; in test [5] it was 1.15%; in test [6], -11.8%.

As to `Cc1nc2ccc(Br)cc2c(=O)n1-c1nnc(C(C)(C)C)s1`, the growth inhibition was -10.9% in test [1]; -40.4% in test [2]; -23.2% in test [3]; -5.75% in test [4]; -20.6% in test [5]; -12.2% in test [6].

For the compound `CCOc1ccccc1C=C(C#N)C#N`, the growth inhibition in test [1] was -2.25%; in test [2] it was 6%; in test [3], 19.1%; in test [4], 12.2%; in test [5] it was 1.75%; in test [6], -4.15%.

With `O=[Se](=O)(O)O`, the growth inhibition in test [1] was -45%; in test [2] it was -20.2%; in test [3] it was -8.4%; in test [4], -74.7%; in test [5], -12.6%; in test [6], -14.5%.

Regarding `Cc1ccc(N=C2OP(=O)(Nc3ccc(C)cc3)Oc3ccccc32)cc1` (stereo not drawn), the growth inhibition in test [1] was -11.3%; in test [2], -44.8%; in test [3], -23.6%; in test [4] it was 0.3%; in test [5], -6%; in test [6] it was -19.9%.

As to `CC(=O)OCC1OC([Se-])C(OC(C)=O)C(OC(C)=O)C1OC(C)=O.N#CCC[PH+](CCC#N)CCC#N.[Au+]` (stereo not drawn), the growth inhibition was 7.35% in test [1]; 6.75% in test [2]; -4.55% in test [3]; -15.8% in test [4]; 1.75% in test [5]; 10.1% in test [6].

On to `COc1ccc2c(c1OC(C)=O)-c1cc(OC(C)=O)cc3c1C(C2)NCC3` (stereo not drawn), for which the growth inhibition in test [1] was 11.7%; in test [2], -4%; in test [3], -5.7%; in test [4], 6.65%; in test [5], 1.9%; in test [6], 4.4%.

In the case of `COc1ccc(N)cc1OC`, the growth inhibition in test [1] was -2.15%; in test [2] it was 1.35%; in test [3], -4.8%; in test [4], -12.2%; in test [5], 6.7%; in test [6], -5.4%.

As to `Brc1ccc(-c2csc3c4ccccc4cc[n+]23)cc1`, the growth inhibition in test [1] was 14.6%; in test [2] it was -3.25%; in test [3], 12.2%; in test [4], -2.45%; in test [5], 21.8%; in test [6], -1.75%.

Consider `Cc1ccc2c(c1)N(CCCl)c1c(ccc3ccccc13)S2`, for which the growth inhibition in test [1] is -6.55%; in test [2], -10%; in test [3], -6.55%; in test [4] it was -67.9%; in test [5] it was 22.2%; in test [6], -6.6%.

Turning to `CC1(C)N=C(N)N=C(N)N1c1cccc(CCCCc2ccc(S(=O)(=O)F)c(Cl)c2)c1`, the growth inhibition is 99.5% (active) in test [1]; 99.7% (active) in test [2]; 99.5% (active) in test [3]; 99.4% (active) in test [4]; 99.3% (active) in test [5]; 99.7% (active) in test [6].

Consider `CC1=CC(=Nc2ccc(N(CCCl)CCCl)cc2)C=C(C)C1=O`, for which the growth inhibition in test [1] is 3.2%; in test [2], -16.6%; in test [3], 12.2%; in test [4] it was 13.8%; in test [5], 8.15%; in test [6] it was 37.1%.

Turning to `C=C(C)c1ccccc1` (tested in a mixture with another compound), the growth inhibition was 28% in test [1]; 9.05% in test [2]; -19.9% in test [3]; -8.8% in test [4]; -3.2% in test [5]; 10.6% in test [6].

For `CC(=O)[O-].CC(=O)[O-].O=C(N/N=C/c1cc(Cl)cc(Cl)c1O)c1ccncc1.[Ni+2]`, the growth inhibition was -12.6% in test [1]; 18.4% in test [2]; 19.1% in test [3]; -22.2% in test [4]; -0.05% in test [5]; 16.9% in test [6].

For the compound `CN(C)P(=S)(CCPc1ccccc1)N(C)C` (stereo not drawn), the growth inhibition is -13.5% in test [1]; -23.6% in test [2]; -12.8% in test [3]; 2.95% in test [4]; -5.75% in test [5]; -5.8% in test [6].

Take `NC(=O)c1cc([N+](=O)[O-])c([N+](=O)[O-])cc1N(CCCl)CCCl`: the growth inhibition in test [1] is 14.4%; in test [2], 8.95%; in test [3], 27.2%; in test [4], 0.4%; in test [5], -3.8%; in test [6], 13.3%.

On to `O=NNc1cncc(Cl)n1`, for which the growth inhibition was -11.2% in test [1]; -3.5% in test [2]; -5.35% in test [3]; -17.9% in test [4]; -0.4% in test [5]; -6.05% in test [6].

For `NC(=O)Nc1ccc([As]=O)cc1` (stereo not drawn), the growth inhibition in test [1] is 8%; in test [2], -5.7%; in test [3], -1.3%; in test [4], 11.5%; in test [5] it was -15.2%; in test [6] it was 2.65%.

Take `O=P1(Oc2ccccc2)N(CCCl)CCN1c1ccccc1` (stereo not drawn): the growth inhibition in test [1] was -12.2%; in test [2], -44.8%; in test [3], 7.15%; in test [4] it was 13.2%; in test [5] it was 32.1%; in test [6] it was -4.65%.

With `CCOP(=O)(OCC)N1C(C)C1C` (stereo not drawn), the growth inhibition was -0.05% in test [1]; 2.8% in test [2]; 17.6% in test [3]; -8.3% in test [4]; 4.25% in test [5]; -4.75% in test [6].

On to `CC1(C)CC(N2CCCCC2)=CC(=[N+]2CCCCC2)C1`, for which the growth inhibition is -6.55% in test [1]; -2% in test [2]; 22.3% in test [3]; 0.1% in test [4]; -5.85% in test [5]; -10.6% in test [6].
